Here are results for 97 molecules from PubChem BioAssay AID504339 (National Center for Advancing Translational Sciences (NCATS), 2011).

In all, about 390,000 compounds went through this assay and about 17,000 (4.4%) were called active. Where a call stands in place of a potency, no number is given. Another 8% or so got no clear call; they are omitted. This excerpt belongs to a sample that is enriched for actives. Unmarked numbers belong to inactive results. Calls follow the shape of the dose curve; as a rule, active = well fitted inhibition curve with a large enough effect; inconclusive = small, poorly fitted or top-dose-only effect; inactive = no such curve, though single readings can be large or run the other way.
Potency is read from the fitted curve at half-maximal effect.

For this experiment, the target named is Lysine-specific demethylase 4A (Homo sapiens) (UniProt O75164). The experiment in a line: qHTS Assay for Inhibitors of JMJD2A-Tudor Domain. Also: nearly all actives have a fitted effect of over 50% in size. The settings on record: AlphaScreen JMJD2A-Tudor / H3K4me3 peptide binding; series mostly up to 114 µM. Background: qHTS replaces the single test concentration by a dilution series.
Lysine-specific demethylase 4A (Homo sapiens), sequence (O75164 whole entry, looked up, the tested form may be a part): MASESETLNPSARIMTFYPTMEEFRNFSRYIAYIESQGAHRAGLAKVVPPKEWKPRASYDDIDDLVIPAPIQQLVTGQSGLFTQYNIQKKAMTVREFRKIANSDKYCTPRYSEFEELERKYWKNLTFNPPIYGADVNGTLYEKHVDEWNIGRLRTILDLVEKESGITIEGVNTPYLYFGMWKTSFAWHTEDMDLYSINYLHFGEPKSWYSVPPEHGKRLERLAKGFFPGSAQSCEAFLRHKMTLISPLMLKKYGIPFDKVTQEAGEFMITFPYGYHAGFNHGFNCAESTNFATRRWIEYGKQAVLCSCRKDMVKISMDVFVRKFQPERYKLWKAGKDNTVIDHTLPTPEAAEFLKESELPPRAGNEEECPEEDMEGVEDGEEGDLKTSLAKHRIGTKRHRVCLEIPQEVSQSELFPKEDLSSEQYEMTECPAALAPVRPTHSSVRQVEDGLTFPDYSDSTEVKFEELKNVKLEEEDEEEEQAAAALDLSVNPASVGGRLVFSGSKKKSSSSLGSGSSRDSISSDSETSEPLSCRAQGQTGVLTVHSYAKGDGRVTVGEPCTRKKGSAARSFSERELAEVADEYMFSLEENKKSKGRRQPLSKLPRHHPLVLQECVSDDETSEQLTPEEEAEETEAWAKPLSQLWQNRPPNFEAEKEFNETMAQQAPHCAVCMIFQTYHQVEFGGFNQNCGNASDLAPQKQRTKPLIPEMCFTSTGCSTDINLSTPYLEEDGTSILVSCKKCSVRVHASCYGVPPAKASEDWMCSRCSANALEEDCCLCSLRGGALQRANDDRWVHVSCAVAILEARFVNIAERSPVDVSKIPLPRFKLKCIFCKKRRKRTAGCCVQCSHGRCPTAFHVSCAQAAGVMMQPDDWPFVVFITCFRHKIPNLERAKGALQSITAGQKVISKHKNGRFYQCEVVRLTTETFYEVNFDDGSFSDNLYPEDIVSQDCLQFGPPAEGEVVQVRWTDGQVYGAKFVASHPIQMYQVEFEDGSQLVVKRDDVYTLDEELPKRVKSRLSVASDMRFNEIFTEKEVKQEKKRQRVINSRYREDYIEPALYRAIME
Take `COc1ccc(N2C(=O)CS(=O)(=O)C23C(=O)N(Cc2ccc(C)cc2)c2ccccc23)cc1Cl` (configuration not stated): the Potency entry was “inactive”.

For the molecule `Cc1cc(=O)oc2cc(OC(C)C(=O)Nc3ccc(N4CCOCC4)cc3)ccc12` (configuration not stated), the Potency was 89.1 µM (active).

For the molecule `CCOCCCNC(=O)c1c(NC(=O)Cc2coc3ccc(C)cc23)sc2c1CCC2`, the Potency result is “inactive”.

On to `CC(OC(=O)CN1C(=O)COc2ccccc21)C(=O)NCc1ccc(F)cc1` (configuration not stated), for which the Potency entry was “inactive”.

For `CCN(CC)c1cc(NC2CCCCC2)c2c3c(onc13)-c1ccccc1C2=O`, the Potency is 8.91 µM (active).

On to `CC(N=Cc1nc(-c2ccccc2)oc1O)c1ccccc1` (configuration not stated), for which the Potency was 79.4 µM (active).

Take `CCCC12CN3CC(C)(CN(C1)C3c1ccccc1Cl)C2=O` (configuration not stated): the Potency result is “inactive”.

Consider `N#C/C(=C(\O)CCl)c1nnc2n1CCCCC2`, for which the Potency was 35.5 µM (active).

With `COc1cc(/C=C2\SC(=S)N(Nc3ncc(C(F)(F)F)cc3Cl)C2=O)cc(OC)c1OC`, the Potency was 44.7 µM (active).

Regarding `Cc1cccc(OCC(=O)N(Cc2ccc(C(C)C)cc2)Cc2ccco2)c1C`, the Potency entry was “inactive”.

Take `O=C(CCC(=O)N/N=C/c1ccc(Br)o1)N/N=C/c1ccc(Br)o1`: the Potency result is “inactive”.

In the case of `O=[N+]([O-])c1ccccc1Nc1ccc(O)cc1`, the Potency is 63.1 µM (active).

With `Cc1cc(C)n2ncc(C(=O)N3CCCC3)c2n1`, the Potency entry was “inactive”.

For `CCN(CC)CCNc1ncnc2c1cnn2-c1cc(Cl)ccc1C`, the Potency entry was “inactive”.

Take `Cc1cccn2c(=O)c(C(=O)NC(C)c3ccccc3)cnc12` (configuration not stated): the Potency entry is “inactive”.

As to `COC(=O)c1ccccc1SC1CC(=O)N(c2cccc(C)c2)C1=O` (configuration not stated), the Potency result was “inactive”.

As for `COc1ccc(C2C3=C(CCCC3=O)N(CC(=O)O)C3=C2C(=O)CCC3)cc1`, the Potency entry is “inactive”.

As for `NC(=O)C1CCN(C2OC(=O)c3ccccc32)CC1` (configuration not stated), the Potency result is “inactive”.

With `Cc1ccc(CN2CCC(CNC(=O)c3cnn(-c4ccc(C)cc4)c3C3CCN(C(=O)OC(C)(C)C)CC3)CC2)cc1`, the Potency result is “inactive”.

On to `Cc1ccc(SCC(=O)N2CCN(c3ccc(F)cc3)CC2)cc1`, for which the Potency result is “inactive”.

With `Cc1ccc(C(=O)N2c3ncnn3C3(CCCCC3)[C@@H]3CCCC[C@@H]32)cc1`, the Potency result is “inactive”.

For the molecule `Cc1cccc(OCC(O)CN2CCN(CCN3C(=O)c4cccc5cccc(c45)C3=O)CC2)c1C` (configuration not stated), the Potency is 39.8 µM (active).

As to `COc1ccccc1C(=O)Nc1c(C(=O)Nc2ccc(C)cc2)oc2ccccc12`, the Potency result was “inactive”.

Take `CC(NC(=O)c1cc(Sc2ccc(F)cc2F)nc2ccccc12)c1ccccc1` (configuration not stated): the Potency entry is “inactive”.

As for `COc1ccc(-c2nc3sc(CCNS(=O)(=O)c4ccc(F)c(C)c4)c(C)n3n2)cc1`, the Potency entry is “inactive”.

In the case of `CN(Cc1ccccc1)C(=O)c1cn(C)c2ccc(S(=O)(=O)N3CCCCC3)cc2c1=O`, the Potency entry was “inactive”.

In the case of `O=C(CN1CCCCCC1)Nc1ccc(Br)cc1Br`, the Potency result was “inactive”.

For the molecule `CC(C)(C)c1ccc(/C=C/C(=O)Nc2ncccn2)cc1`, the Potency entry was “inactive”.

With `c1ccc2cc(OCCN3CCCC3)ccc2c1`, the Potency is 7.94 µM (active).

For `Cc1cccc(C(C)C)c1NC(=O)C(NS(=O)(=O)c1cccc2nsnc12)c1ccccc1` (configuration not stated), the Potency result is “inactive”.

As to `O=C(O)/C=C/C(=O)NNc1ccc([N+](=O)[O-])cc1`, the Potency was 31.6 µM (active).

Take `Cc1[nH]n(-c2ccccc2)c(=O)c1CCOC(=O)c1ccc(C(F)(F)F)cc1`: the Potency result was “inactive”.

As for `CCOc1ccc(-c2cc3nc(C4CCN(C(=O)OC(C)(C)C)CC4)c(C(=O)Nc4ccc(C(=O)OC)cc4)cn3n2)cc1`, the Potency entry was “inactive”.

`CC(C)CCNc1nc(N2CCCC2)c2c(c1C#N)CCN(C)C2`: the Potency was 44.7 µM (active).

On to `O=c1c(=O)n(Cc2c(F)cccc2Cl)ccn1Cc1ccccc1`, for which the Potency result is “inactive”.

For `COc1ccc(-c2onc(C)c2C)cc1S(=O)(=O)NCCc1ccccc1`, the Potency entry is “inactive”.

Turning to `CCC(=O)c1ccc(OCC(=O)Nc2ccc(N3CCCCC3)cc2)cc1`, the Potency result was “inactive”.

With `CCOC(=O)C1CCN(C(=O)CSc2c3c(nc4ccc(Cl)cc24)CCCC3)CC1`, the Potency result is “inactive”.

Regarding `C/C(=N\Nc1ccc(Cl)nn1)c1ccccc1O`, the Potency entry is “inactive”.

`Cc1cc(C)nc(NS(=O)(=O)c2ccc(NC(=O)c3cc(=O)c4ccc(C)c(C)c4o3)cc2)n1`: the Potency entry is “inactive”.

As to `COc1cc(C)ccc1OCCSc1nc2ccc(NC(=O)c3ccc(C)cc3)cc2s1`, the Potency result is “inactive”.

As to `O=C(NCCCc1ccccc1)C(=O)NCC1OCCN1S(=O)(=O)c1ccccc1` (configuration not stated), the Potency result was “inactive”.

Consider `COc1ccc(C(=O)COC(=O)C(O)c2ccccc2)c(OC)c1` (configuration not stated), for which the Potency entry was “inactive”.

Regarding `O=C(c1cccc(Cl)c1)N1CCN(Cc2ccccc2)CC1`, the Potency entry was “inactive”.

With `O=C(C1=C(O)C(=O)N(Cc2ccccc2)C1c1cccnc1)c1ccco1` (configuration not stated), the Potency entry was “inactive”.

For the molecule `O=C(NC1=NCCS1)[C@H](Cc1ccccc1)N1C(=O)c2ccccc2C1=O`, the Potency entry is “inactive”.

On to `CCN(C(=O)Cn1cnc2sc(C)c(S(=O)(=O)N3CCN(c4ncccn4)CC3)c2c1=O)c1ccccc1F`, for which the Potency result is “inactive”.

Regarding `COc1ccc(CCNC(=O)CCCn2c(=O)c3ccccc3n(Cc3ccc(C)cc3)c2=O)cc1OC`, the Potency entry was “inactive”.

With `COC(=O)c1ccc(NCc2cc(O)ccc2O)cc1`, the Potency is 5.62 µM (active).

Consider `COc1ccccc1-n1ccnc(SCC(=O)NC2CCCCC2)c1=O`, for which the Potency was 35.5 µM (active).

As to `COc1cc(NC(=O)CSc2nc3nc(C)c(Cc4ccc(C)cc4)c(C)n3n2)cc(OC)c1OC`, the Potency result is “inactive”.

Turning to `O=C(c1ccco1)N(Cc1nc2ccccc2c(=O)[nH]1)C1CCCC1`, the Potency entry is “inactive”.

For the molecule `Cc1ccc(/C=C(\C#N)C(=O)Nc2cc(C)ccc2C)cc1`, the Potency entry was “inactive”.

As to `O=C(Nc1nc(-c2ccncc2)cs1)C1COc2ccccc2O1` (configuration not stated), the Potency was 50.1 µM (active).

As to `CCOC(=O)c1nnn(CC(=O)NC(=O)Nc2ccccc2F)c1C(=O)OCC`, the Potency entry is “inactive”.

In the case of `COc1ccc(Nc2cc(C(=O)NCCCN(C)c3ccccc3)c3ccccc3n2)c(OC)c1`, the Potency was 15.8 µM (active).

Take `CNC(=O)CN1C(=O)c2cccnc2Sc2ccccc21`: the Potency entry is “inactive”.

For the molecule `Cc1cc(C(=O)Nc2cccc(C(F)(F)F)c2)c2c(C)nn(-c3cccc(F)c3)c2n1`, the Potency result was “inactive”.

Regarding `Cc1oc(-c2ccccc2)nc1Cn1c(SCc2cccc(C(F)(F)F)c2)nc2cccnc21`, the Potency entry was “inactive”.

As to `CC(=O)Nc1cccc(OCC(=O)/C=C2\N(C)c3ccccc3C2(C)C)c1`, the Potency entry is “inactive”.

Regarding `CCCN(C(=O)Cn1ncc2c([nH]c3ccc(C)cc32)c1=O)c1ccccc1C`, the Potency result was “inactive”.

As to `Clc1ccccc1CSc1nncn2c1cc1occc12`, the Potency entry was “inactive”.

As for `CCC(Sc1nc2n[nH]c(C)c2c(=N)n1-c1ccccc1Cl)C(=O)N(CC)CC` (configuration not stated), the Potency entry is “inactive”.

With `CCOC(=O)C1CCN(C(=O)/C=C/c2cc(OC)c(OC)c(OC)c2)CC1`, the activity change, negative = inhibition is 3.19% [at 57.1 µM].

As for `COc1ccc(Cl)cc1NC(=O)CN(C)Cc1ccc(OC)c(OC)c1`, the Potency is 1.26 µM (active).

`COc1ccc(-c2nnc(SCC(=O)Nc3ccccc3C)o2)cc1OC`: the Potency entry is “inactive”.

With `COc1ccccc1CNC(=O)C(Cc1ccccc1)NS(=O)(=O)c1ccc2c(c1)oc(=O)n2C` (configuration not stated), the Potency entry is “inactive”.

For the molecule `COc1cccc(CNC(=O)CSc2c3c(nc4cc(Cl)ccc24)CCCC3)c1`, the Potency entry is “inactive”.

On to `CCOc1ccc(CN2CCN(CCCc3ccccc3)C(CCO)C2)cc1` (configuration not stated), for which the Potency result was “inactive”.

For `COc1cccc(CNC(=O)C2CCN(S(=O)(=O)c3ccc4c(ccn4C)c3)CC2)c1`, the Potency entry was “inactive”.

For the molecule `CCOc1ccc(OCC)c(NC(=O)CN(C)S(=O)(=O)c2cccc3nsnc23)c1`, the Potency is 50.1 µM (active).

Regarding `CSc1ccc(CCNC(=O)c2cnn(-c3ccccc3)c2-n2cccc2)cc1`, the Potency entry was “inactive”.

On to `COc1ccc(S(=O)(=O)Nc2ccccc2C(=O)N2CCCC2)cc1C`, for which the Potency entry was “inactive”.

With `O=C(OCCN1CCOCC1)C1(c2ccccc2)CCCCC1`, the Potency entry was “inactive”.

`CC(O)c1ccc(OCCN(C)c2ccccn2)cc1` (configuration not stated): the Potency entry was “inactive”.

In the case of `COc1cc2c(=O)c(S(=O)(=O)c3ccc(C(C)C)cc3)cn(Cc3ccccc3C)c2cc1OC`, the Potency entry is “inactive”.

As for `Cc1ccc2nc(NC(=O)c3nc(SCc4ccccc4F)ncc3Cl)sc2c1`, the Potency entry was “inactive”.

Regarding `COCCNc1ncnc2c1c(-c1ccccc1)cn2-c1ccc(C)c(Cl)c1`, the Potency entry was “inactive”.

As for `CCN(c1ccc(Cl)cc1)S(=O)(=O)c1nnc(NC(=O)c2ccco2)s1`, the Potency entry was “inactive”.

Consider `O=C(CCCCCn1c(=O)[nH]c2ccccc2c1=O)NCCc1c[nH]c2ccccc12`, for which the Potency entry was “inactive”.

With `Cc1sc2ncn(CC(=O)N3CCN(c4ccc(F)cc4)CC3)c(=O)c2c1S(=O)(=O)N1CCN(c2ncccn2)CC1`, the Potency entry was “inactive”.

`COc1ccc(CCNC2=C(Cl)C(=O)N(Cc3ccccc3)C2=O)cc1OC`: the Potency result is “inactive”.

Take `CCn1c(-c2ccncc2)n[nH]c1=S`: the Potency was 10 µM (active).

As to `COc1cccc(CNC(=O)c2cc(=O)[nH]c3ccc(S(=O)(=O)N4CCCCC4)cc23)c1`, the Potency result was “inactive”.

`N#Cc1nc(-c2ccc(OCc3ccccc3)cc2)oc1NCCCN1CCOCC1`: the Potency is 35.5 µM (active).

With `O=C(CSc1ncn[nH]1)Nc1nsc(-c2ccccc2)n1`, the Potency entry was “inactive”.

For the molecule `O=C(CSC1=Nc2ccccc2C2=NC(c3ccccc3)C(=O)N12)NCC1CCCO1` (configuration not stated), the Potency entry is “inactive”.

Regarding `Cc1ccc(OCCCC(=O)Nc2ccc(N3CCOCC3)cc2)cc1`, the Potency entry is “inactive”.

In the case of `Cc1nn(CC(=O)Nc2ccc3c(c2)OCO3)c(C)c1[N+](=O)[O-]`, the Potency result was “inactive”.

Consider `CCc1ccc(NS(=O)(=O)c2ccc3[nH]cc(C(=O)NCCc4cccc(C)c4)c(=O)c3c2)cc1`, for which the Potency entry was “inactive”.

`Cc1cc(C)c(NC(=O)Cn2c(SCC(=O)NCc3ccccc3)nc3ccccc32)c(C)c1`: the Potency result is “inactive”.

As to `O=C(Nc1ccccc1Br)c1cc(CN2CCCC2)on1`, the Potency entry was “inactive”.

Consider `O=C(C1CCCN(S(=O)(=O)c2ccc([N+](=O)[O-])cc2)C1)N1CCCCC1` (configuration not stated), for which the Potency result is “inactive”.

As for `COc1ccc(C2=CC(c3ccccc3Cl)n3nc(-c4ccc(Cl)cc4)nc3N2)cc1` (configuration not stated), the Potency result is “inactive”.

For `Cc1ccccc1CS(=O)(=O)CC1Nc2ccc(C(=O)NCc3ccc(Cl)cc3)cc2NC1=O` (configuration not stated), the Potency result was “inactive”.

`Cc1ccc2oc(=O)c3cnn(CC(=O)NCc4ccccc4Cl)c3c2c1`: the Potency entry is “inactive”.

In the case of `COC(=O)c1ccc(Cn2c(SCC(=O)N(C)c3ccccc3)nc3ccccc32)cc1`, the Potency result is “inactive”.
